Screens: PubChem, National Center for Advancing Translational Sciences (NCATS)
Pf Dd2 inh = inhibitors of Plasmodium falciparum Dd2 growth. P. falciparum Dd2 growth, SYBR Green, 72 h. Potency, µM (top dose mostly 28.9 µM), inactives show at the highest dose activity, negative = inhibition, actives largely listed as inhibitors. hit rate 4.3% among 120,000; active = well fitted inhibition curve with a large enough effect;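 note: plate controls were DMSO vehicle for no effect and reference drug for full effect; nearly all actives have a fitted effect of over 65% in size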
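Readout: SYBR Green fluorescence, 485 nm excitation, 535 nm emission, after ~16 h lysis at 37C. Before that, Dd2-infected red cells (2.5% hematocrit) grew 72 h with compound, 29 uM top final concentration.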
Active calls of the source: *; ! = a repeat was not active; [ ] = dose if it differs, or a comment. This is one part of a sample in which hits are shown more often than they occur. Potency is the fitted concentration of half-maximal effect.

Screening COc1ccc(N2C(=O)CCSC23C(=O)N(Cc2ccc(F)cc2)c2ccccc23)cc1Cl (stereo not given) returned Pf Dd2 inh 11.2µM*.
COC(=O)[C@@H](C)NC(=O)[C@H]1CN(C(=O)Nc2ccccc2)CCN1C(=O)NC(C)C was read as Pf Dd2 inh -1.9%[44.1 µM].
For COc1cccc(-c2cnc([C@@H]3COCCN3Cc3cnc4ccccc4c3)[nH]2)c1 the results were Pf Dd2 inh -10.2%[44.1 µM].
`O=C1NCCCN1C1CCN(Cc2cccnc2)CC1` gave Pf Dd2 inh 12.8%[44.1 µM].
For O=C(Cc1ccc(F)cc1)N1CC(F)(F)C[C@H]1c1nc(C2CC2)no1 the results were Pf Dd2 inh -7.5%.
`COCCOc1ccc2c(n1)CCN(C(=O)c1cnccn1)C2` gave Pf Dd2 inh inactive.
Screening O=C(CCC[C@@H]1[C@H]2CCCN3CCC[C@@H](CN1Cc1cccnc1)[C@@H]23)Nc1cccnc1 returned Pf Dd2 inh inactive.
COc1ccc(-c2[nH]ncc2CN2CCCCCNC(=O)[C@@H]3CCC[C@@H]32)cc1 was read as Pf Dd2 inh inactive.
For COCCn1c(CN2C(=O)N(C)C(=O)C2(C)C)nnc1C1CC(N)C1 (stereo not given) the results were Pf Dd2 inh -8.2%.
Screening C[C@@H](c1ccccc1)N1C(=O)[C@@H]2CN(C(=O)c3ccco3)CCN2C1=O returned Pf Dd2 inh -21.5%[44.1 µM].
O=C(O)c1cc2c(s1)CN(C1CCCC1)C2 was read as Pf Dd2 inh -3.4%.
For CC1=NOC2(CCN(Cc3ccc(N(C)C)cc3)CC2)C1 the results were Pf Dd2 inh 10µM*.
For O=C(NC1CCN(C(=O)N2CC3CC(C2)[C@H]2CCCC(=O)N2C3)CC1)c1cccs1 (stereo not given in full) the results were Pf Dd2 inh -0.6%.
For CCn1cc(-c2ccc(C)cc2)cc1C(=O)N1CCN(c2ccccn2)CC1 the results were Pf Dd2 inh -33.2%.
O=C1CCN(Cc2ccc(F)cc2F)CCCCCCN1 was read as Pf Dd2 inh inactive.
For O=C(N1CCN(S(=O)(=O)c2cccc(F)c2)CC1)N1CC2CC(C1)[C@H]1CCCC(=O)N1C2 (stereo not given in full) the results were Pf Dd2 inh inactive.
`Cc1cc(C)n(C)c(=O)c1C(=O)NC1CCCc2nc(-c3ccccc3)ncc21` (stereo not given) gave Pf Dd2 inh 8.4%.
COc1ccc(NC(=O)c2c(C)oc3ccc(O)c(CN4CCCCCC4)c23)cc1 was read as Pf Dd2 inh 2.82µM*.
`COc1ccc(Cl)cc1-c1nc(C2CC(=O)N(c3ccc(F)cc3)C2)no1` (stereo not given) gave Pf Dd2 inh 11.2µM*.
For COc1ccccc1C(=O)N1CCCn2nc(C)c(-c3ccccc3Oc3ccccc3)c21 the results were Pf Dd2 inh -18.7%[44.1 µM].
CN(Cc1ccccc1)C(=O)c1ccc2c(c1)[nH]c(=O)n2C1CCC(O)CC1 (stereo not given) was read as Pf Dd2 inh -11.1%.
`CCOc1cc(=O)n2c(c1C(=O)Nc1cc(C)ccc1C)CCCC2` gave Pf Dd2 inh 11.9%.
Screening O=C(O)c1ccc(CC2CCN(C(=O)C3CC3)CC2)cc1 returned Pf Dd2 inh -6.6%.
Screening CCN1C(=O)CCc2cc(NC(=O)NC3CCCC3)ccc21 returned Pf Dd2 inh inactive.
`CC1=C[C@@H](CNCCN2CCOCC2)[C@H](C(C)C)C[C@H]1Cc1nnc(-c2ccccc2)o1` gave Pf Dd2 inh 3.98µM*.
CCNC(=O)c1coc(COc2ccc3c(c2)C(c2cccc(F)c2)N(C(=O)C(C)C)CC3)n1 (stereo not given) was read as Pf Dd2 inh 0.708µM*.
Screening CCN1C(=O)CN(C(=O)COc2ccc(F)cc2)CC12CCOCC2 returned Pf Dd2 inh -20.2%.
Cc1nc2c(c(-c3ccc(O)cc3)n1)CN(Cc1ccccc1)CC2 was read as Pf Dd2 inh inactive.
Screening CC1CCc2c(sc(NC(=O)C3c4ccccc4Oc4ccccc43)c2C(=O)OC(C)C)C1 (stereo not given) returned Pf Dd2 inh -0.4%.
`Cc1cc(C)cc(OCC(=O)c2ccc3c(c2)N(CC(=O)N2CCOCC2)C(=O)CO3)c1` gave Pf Dd2 inh 8.8%.
CC(=O)NCC(=O)N1CCCC(C(=O)Nc2cccc(-c3ccc(F)cc3)c2)C1 (stereo not given) was read as Pf Dd2 inh -16.2%.
COCCNC(=O)C[C@@H]1C[C@H]2O[C@H](CNCc3cnccc3C(F)(F)F)[C@@H](O)[C@H]2O1 was read as Pf Dd2 inh 2.3%[44.1 µM].
Screening CCC(CC)NCc1cccnc1Oc1ccccc1 returned Pf Dd2 inh 12.6µM*.
Screening O=C(Cc1ccc2c(c1)OCO2)N(Cc1ccncc1)Cc1cccc(OCCc2ccc(F)cc2)c1 returned Pf Dd2 inh 11.2µM*.
O=C1N(CCc2ccccc2)c2ccccc2C12CCN([S+](=O)([O-])c1cccs1)C2 (stereo not given) was read as Pf Dd2 inh 7.94µM*!.
Screening CO[C@H]1C(=O)N(C2CCN(C(=O)Cc3c[nH]c4ccccc34)CC2)[C@H]1c1ccncc1 returned Pf Dd2 inh 11.2%.
Screening CN(C)Cc1cn([C@H]2CO[C@H]3[C@@H]2OC[C@H]3O)nn1 returned Pf Dd2 inh 4.7%[44.1 µM].
Screening CCCCNC(=O)N1CC(C(=O)NCc2ccco2)CC(c2ccc(F)c(C)c2)C1 (stereo not given) returned Pf Dd2 inh inactive.
`Cc1nc(CCNC(=O)C2NCCc3[nH]cnc32)nc2c1CCCC2` (stereo not given) gave Pf Dd2 inh -7.9%.
`CN(CCCc1cnn(C)c1)C(=O)C1CNCCO1` (stereo not given) gave Pf Dd2 inh 19.3%.
Screening Cc1cc(Nc2cccc(C(F)(F)F)c2)nc2ccc(NC(=O)c3cncc(Br)c3)cc12 returned Pf Dd2 inh 0.178µM*.
Screening Cc1noc(C)c1-c1cc2c(c(-c3ccccc3)c1)C(=O)N(C)C2 returned Pf Dd2 inh inactive.
For CC(=O)N1CC2(Cc3ccccc31)CN(C(=O)c1ccc(Cl)cc1)C2 the results were Pf Dd2 inh -18.6%.
For Cc1ccc(NC(=O)C2CCN(S(=O)(=O)c3ccc4[nH]c5c(c4c3)CCCCC5)CC2)cc1 the results were Pf Dd2 inh 11.2µM*.
For COC1CCOC2(CCN(C(=O)CCCc3ccccc3)CC2)C1 (stereo not given) the results were Pf Dd2 inh 6.7%.
Screening OCC1CN(Cc2cc(Br)ccc2F)CC12CCNCC2 (stereo not given) returned Pf Dd2 inh inactive.
Screening CS(=O)(=O)N1CCC(Oc2ccccc2-c2nc(C3CC3)no2)C1 (stereo not given) returned Pf Dd2 inh inactive.
`CCC(=O)N1Cc2ccccc2CC2(CCN(CCc3ccc(C)cc3)CC2)C1` gave Pf Dd2 inh 8.91µM*.
`C[S+](=O)([O-])N1Cc2ccccc2CC2(CCCN2Cc2ccccc2)C1` (stereo not given) gave Pf Dd2 inh -26.5%.
`O=C([C@@H]1C[C@H](F)CN1C(=O)Nc1cccc(Br)c1)N1CCCCC1` gave Pf Dd2 inh inactive.
`Cc1noc([C@H]2CCN(C(=O)NCc3ccccc3)C[C@H]2NC(=O)C2CCOCC2)n1` gave Pf Dd2 inh 15.4%.
C[S+](=O)([O-])NC1CCN(c2nc3ncccc3o2)CC1 was read as Pf Dd2 inh -3.4%[44.1 µM].
